Assay results published in PubChem BioAssay AID1851 (National Center for Advancing Translational Sciences (NCATS), 2009).
Values joined by “and” are separate entries in the source; they are usually repeats but may differ in a detail not shown here. Identical values can stand only once. About 5,800 (36%) of roughly 16,000 compounds were called active. Not shown: some 23% with an inconclusive outcome. Calls come from the whole dose curve; as a rule, active = well fitted curve in the direction sought with a large enough effect; inconclusive = small, poorly fitted or top-dose-only effect, or effect the other way; inactive = no such curve, though single readings can be large or run the other way. The list shows a part of the results.

Each compound was assayed against Cytochrome P450 2C19 (Homo sapiens) (UniProt P33261) (assay: Cytochrome panel assay with activity outcomes). Conditions: recombinant CYP, pro-luciferin dealkylation, luminescence, p450-cyp2c19; series mostly up to 57.1 µM.
% is set by controls: 0 for no effect and ±100 for the full control effect.

Chain of Cytochrome P450 2C19 (Homo sapiens) (P33261 whole entry, looked up): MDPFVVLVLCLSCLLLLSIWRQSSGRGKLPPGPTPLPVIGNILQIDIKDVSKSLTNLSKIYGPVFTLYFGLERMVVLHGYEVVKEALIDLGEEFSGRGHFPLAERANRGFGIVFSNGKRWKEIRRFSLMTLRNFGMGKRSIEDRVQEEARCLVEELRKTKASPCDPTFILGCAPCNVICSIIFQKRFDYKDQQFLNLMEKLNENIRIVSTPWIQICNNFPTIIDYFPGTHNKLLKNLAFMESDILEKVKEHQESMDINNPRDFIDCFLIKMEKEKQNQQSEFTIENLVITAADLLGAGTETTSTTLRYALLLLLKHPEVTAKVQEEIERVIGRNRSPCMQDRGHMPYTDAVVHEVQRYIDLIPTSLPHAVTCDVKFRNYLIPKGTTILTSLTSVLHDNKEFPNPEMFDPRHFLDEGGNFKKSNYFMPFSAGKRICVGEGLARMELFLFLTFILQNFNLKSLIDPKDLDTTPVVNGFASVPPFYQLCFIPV

SMILES	AC50	activity, negative = inhibition
CCNc1ncc2nc(C)c(=O)n(C)c2n1	inactive	
O=C(Nc1ccccc1)N1CCCC2(CCNCC2)C1	inactive	
O=C(Nc1ccc(C(=O)Nc2ccc(C(=O)Nc3ccc(S(=O)(=O)O)c4cc(S(=O)(=O)O)cc(S(=O)(=O)O)c34)cc2)cc1)Nc1ccc(C(=O)Nc2ccc(C(=O)Nc3ccc(S(=O)(=O)O)c4cc(S(=O)(=O)O)cc(S(=O)(=O)O)c34)cc2)cc1	inactive	
CC(C)CN1CC[C@@]2(CCCN(C(=O)c3csnn3)C2)C1	inactive	
N#CCCn1cc(/C=N/O)c(-c2ccc(Cl)cc2)n1	7.94 µM (active)	
C#CCCCO/N=C1/C[C@@H](O)[C@@H](O)[C@@H]2[C@@H]3C(=O)N(C[C@@H]4CCCO4)C(=O)[C@H]3CC[C@H]12		-15.3% [at 11.4 µM] (inactive)
CCCC(=O)Nc1ccc(C(=O)/C=C/c2ccc(SC)cc2)cc1	2.51 µM (active)	
COc1ccccc1CN1CCCC2(CCN(C(=O)c3ccncc3)CC2)C1	inactive	
CN1CCC(N(C)C(=O)CCc2nc3ccccc3c(=O)[nH]2)CC1	inactive	
CCNc1ncc2nc(-c3ccc(F)cc3)c(=O)n(-c3ccccc3)c2n1	inactive	
NCCCCCc1nnc(SCc2ccccc2Cl)o1	4.47 µM (active)	
Cc1ccc(NC(=O)CCc2ccc(S(=O)(=O)NC3CCCCC3)cc2)cc1	15.8 µM (active)	
CCOc1[nH]n(-c2ccc(Cl)cc2)c(=O)c1C=Nc1ccc(Cl)cc1	inactive	
CC(C)Cn1c(N)c(C(=O)CSc2ccc3c(c2)OCCO3)c(=O)n(C)c1=O	2.51 µM (active)	
Cc1c(NC(=O)CN2C(=O)C3C4C=CC(C4)C3C2=O)c(=O)n(-c2ccccc2)n1C (configuration not stated)	inactive	
CSc1ccccc1N1CCN(C(=O)Nc2ccc3c(c2)NC(=O)CO3)CC1	7.94 µM (active)	
Cc1[nH]c2ccccc2c1CCNC(=O)c1ccc2c(c1[N+](=O)[O-])C(=O)c1ccccc1C2=O	1.26 µM (active)	
N#Cc1cccc(-c2nccc(NCc3cccs3)n2)c1	3.98 µM (active)	
CN1CCN(c2ncc3nc(-c4ccc(Cl)cc4)c(=O)n(C4CC4)c3n2)CC1	inactive	
CC(C)(C)NC[C@H](O)COc1cccc2[nH]c(=O)[nH]c12	inactive	
O=C(O)/C(=C\c1ccccc1)c1ccccc1		11.9% [at 11.4 µM] (inactive)
O=S(=O)(c1ccccc1)N1CN2CN(C1)CN(S(=O)(=O)c1ccccc1)C2		-18.2% [at 11.4 µM] (inactive)
C#CCN(C)CCCOc1ccc(Cl)cc1Cl	5.01 µM (active) and 2.51 µM (active)	

SMILES	AC50	activity, negative = inhibition
C/C(=C\C1CCCCC1)C(NC(=O)c1ccc(C(F)(F)F)cc1)c1ccc(-c2ccccc2)cc1 (configuration not stated)	inactive	
CCn1cnc2sc(C(=O)N3CCN(c4ccc(OC)cc4)CC3)c(C)c2c1=O	10 µM (active)	
Oc1cc2c(c(Cl)c1O)CCNC[C@H]2c1ccccc1	inactive	
Cc1ccccc1OCCCn1c(=O)sc2ccccc21	1 µM (active)	
CC(C)=CCNc1ncnc2nc[nH]c12		26.8% [at 11.4 µM] (inactive)
Cc1ccc(NC(=O)c2ccc(NCC3CCCO3)c([N+](=O)[O-])c2)cc1Cl (configuration not stated)	5.01 µM (active)	
Cc1cccc(Nc2ccncc2S(=O)(=O)NC(=O)NC(C)C)c1	inactive	
Cc1cc(=O)[nH]c(-n2[nH]c3c(c2=O)CCCC3)n1	inactive	
S=C1SCN(CCN2CCOCC2)CN1Cc1ccccc1	10 µM (active)	
NC(=O)C1(N2CCCCC2)CCN(C(=O)c2ccc(-n3cnnn3)cc2)CC1	inactive	
CCC(CC)C(=O)Nc1ccc(C)c(O)c1	14.1 µM (active)	
Cc1cccc(C)c1OCC(O)CNC(C)(C)C (configuration not stated)	inactive	
CCn1cc(C(=O)O)c(=O)c2cc(F)c(N3CCNCC3)nc21	inactive	
O=C(Nc1cccnc1)c1ccc(COc2cc(Cl)ccc2Cl)o1	2.51 µM (active)	
Cc1ccc(CNC(=O)C2CCCN2C(=O)NCc2ccccc2)cc1 (configuration not stated)	10 µM (active)	
CN1CCc2cc3c(cc2[C@@H]1[C@@H]1C(=O)Oc2c1ccc1c2OCO1)OCO3	0.02 µM (active)	
Cc1cc2c(c(=O)o1)[C@H](O)[C@H]1O[C@@H]1C2=O		-43.4% [at 11.4 µM] (inactive)
CCCCCCN(CCCCCC)C(=O)Cc1c(-c2ccc(F)cc2)[nH]c2ccccc12	3.98 µM (active)	
CCOc1ccc(NC(=O)CCNS(=O)(=O)c2ccc3c(c2)c(=O)n(C)c(=O)n3C)cc1	inactive	
Cc1ccccc1-c1cc(NCCN2CCOCC2)ncn1	inactive	
CN1CCC2(CC1)CCN(C(=O)c1ccncc1)CC2	inactive	
O=c1c(-c2cccs2)nc2cncnc2n1Cc1ccccc1	1 µM (active)	
CCN(CC(=O)O)CC(=O)O		7.01% [at 11.4 µM] (inactive)

SMILES	AC50	activity, negative = inhibition
COc1ccccc1CN1CCC2(CC1)CCN(S(=O)(=O)c1ccccc1)CC2	inactive	
COc1ccc(S(=O)(=O)Nc2ccc(F)cc2)c(C)c1C	0.0891 µM (active)	
CCC/C=C(\CCC)C(NS(=O)(=O)c1ccc(C(F)(F)F)cc1)c1ccccc1 (configuration not stated)	0.398 µM (active)	
COc1cccc(Cn2c(=O)c(-c3cccs3)nc3cnc(OCc4ccccc4)nc32)c1	inactive	
Cn1cc(-c2nc3cnc(N4CCNCC4)nc3n(C3CC3)c2=O)c2ccccc21	20 µM (active)	
COc1ccc(-n2c(C)nn(C)c2=O)cc1	inactive	
COc1ccccc1CNc1ncncc1-c1ccccc1Cl	1.26 µM (active)	
COc1ccccc1C(=O)Nc1cc2c(ccc3ccccc32)oc1=O	inactive	
CCCC1c2c(ccc3ccccc23)Oc2ccc3ccccc3c21	0.631 µM (active)	
COc1ccc(NC(=O)c2cccs2)c([N+](=O)[O-])c1	inactive	
COCC(=O)N1CCC[C@@]2(CCN(C(=O)Nc3cccc(F)c3)C2)C1	inactive	
Cn1cc(-c2nc3cnc(N4CCNCC4)nc3n(Cc3ccc(F)cc3)c2=O)c2ccccc21	7.94 µM (active)	
CCOC(=O)CC(=O)CSc1nnc2c(n1)[nH]c1ccccc12	14.1 µM (active)	
O=C(Nc1ccccc1N1CCOCC1)c1ccccc1[N+](=O)[O-]	inactive	
CC(=O)Nc1ccc(NC(=O)Cn2c(-c3ccc(F)cc3)cnc2SCC(=O)Nc2c(C)cccc2C)cc1	1.58 µM (active)	
CC(=O)OCC1=C(C(=O)O)N2C(=O)[C@@H](NC(=O)CSc3ccncc3)[C@@H]2SC1	inactive	
Cc1cc(C)n(-c2ccc(F)cc2)c(=O)c1C(=O)O	inactive	
CC1=CC(C)(C)Nc2ccc(CSc3ccccc3)cc21	0.316 µM (active)	
Nc1nonc1-c1noc(CCCN2C(=O)c3ccccc3C2=O)n1	3.98 µM (active)	
Cc1ccc(-n2ccnc2SCC(=O)N(CC(C)C)C2CCS(=O)(=O)C2)c(C)c1 (configuration not stated)	10 µM (active)	
CCCCCCCCn1cc(C(C)=O)c(=O)[nH]c1=O	17.8 µM (active)	
Cc1cc(NC(=O)CSc2nc3ccccc3c(=O)n2CCCC(=O)NCc2ccco2)n[nH]1	2.24 µM (active)	
CSc1nsc(SC)c1NC(=O)Nc1ccccn1	7.94 µM (active)	

SMILES	AC50	activity, negative = inhibition
COc1ccc(N2CC(C(=O)Nc3cc(C)on3)CC2=O)cc1 (configuration not stated)	inactive	
CC(=O)N1CCC2(CC1)CN(C(=O)Nc1cccc(C#N)c1)C2	inactive	
Cc1ccccc1C(=O)NC(C)c1ccc2c(c1)CCCC2 (configuration not stated)	2.82 µM (active)	
COc1ccc(NC(=O)c2ccc(COc3ccccc3)o2)cc1	5.62 µM (active)	
Clc1ccc(-c2nnc(CCc3ccccc3)o2)c(Cl)c1	1.41 µM (active)	
CC(C)c1ccc(N=c2c([N+](=O)[O-])nn(-c3ccc4c(c3)OCCO4)n2O)cc1	11.2 µM (active)	
Cn1c(N)nc2c(nc(OCc3ccccc3)n2[C@@H]2O[C@H](CO)[C@@H](O)[C@@H]2O)c1=O		-3.29% [at 11.4 µM] (inactive)
CN(C)c1ncc2nc(-c3ccccc3)c(=O)n(Cc3ccc(F)cc3)c2n1	inactive	
NS(=O)(=O)c1ccc(N=Nc2ccc(O)c(C(=O)O)c2)cc1		5.09% [at 11.4 µM] (inactive)
O=C(c1ccccc1Nc1ccc(SC(F)F)cc1)N1CCCCC1	0.891 µM (active)	
N#CCCn1c(=O)c(-c2cccs2)nc2cnc(Oc3cccc(Cl)c3)nc21	inactive	
O=C(c1ccc(Cl)cc1)N1CCCC(c2ccccc2)=N1	4.47 µM (active)	
C[C@@]1(C(NC(=O)c2cccs2)c2ccc(-c3ccccc3)cc2)C[C@H]1C1CCCCC1 (some centres not stated)	inactive	
CC(C)(C)NC[C@H](O)c1cc(O)cc(O)c1	inactive	
Cc1cc(NC(=O)COc2ccc(Cl)cc2Cl)n(-c2ccccc2)n1	1.12 µM (active)	
COc1cc(C2C(C#N)=C(N)OC3=C2C(=O)CCC3)c([N+](=O)[O-])cc1OC (configuration not stated)	inactive	
COC(=O)[C@@H]1CC[C@H](C)[C@@H](c2ccc(C)cc2)N1C(=O)c1ccc(/C=N\O[C@@H]2O[C@H](COC(C)=O)[C@H](OC(C)=O)[C@H](OC(C)=O)[C@H]2OC(C)=O)cc1		-28.1% [at 11.4 µM] (inactive)
Cc1cc(C)nc(NC(=O)c2cccc([N+](=O)[O-])c2C)n1	inactive	
Cc1noc(C)c1C(=O)N1CCC2(CCN(Cc3ccccc3)CC2)CC1	inactive	
OCCN1CCN(CC/C=C2\c3ccccc3Sc3ccc(C(F)(F)F)cc32)CC1		-2.39% [at 25.6 µM] (inactive)
O=C(NC1CCCC1)C(c1ccsc1)N(Cc1ccccc1)C(=O)Cc1cccs1 (configuration not stated)	5.01 µM (active)	
COCC(=O)N1CCC2(CCCN(Cc3ccccc3OC)C2)CC1	inactive	
CCCCc1n[nH]c2c1/C(=N/O)CC(c1ccccc1)C2 (configuration not stated)	0.447 µM (active)	
